We go through 39 sequences from paper PMC11006913.

The target of one assay is HOXA7 (Homo sapiens, UniProt P31268 116-202). Kind of assay: PBM; 200 nM protein, PBS. The settings on record: dsDNA, one strand shown.
Chain of HOXA7 (Homo sapiens, UniProt P31268 116-202) (P31268 116-202): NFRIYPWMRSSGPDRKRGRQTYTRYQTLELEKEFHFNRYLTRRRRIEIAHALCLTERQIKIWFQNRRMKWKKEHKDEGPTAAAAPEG
Take AATTGTAA: the binding signal was 9.73 upbm affinity estimate (log intensity, higher = more binding, comparable within an allelic series).
Still for that read-out and setting: to CTATTATA belongs 10.7 upbm affinity estimate (log intensity, higher = more binding, comparable within an allelic series); to AGGCTCTC, 8.46 upbm affinity estimate (log intensity, higher = more binding, comparable within an allelic series).
Turning to CGACTAGC, the binding signal was 8.47 upbm affinity estimate (log intensity, higher = more binding, comparable within an allelic series).
The same measure, in the same setting: as for CCTTCGAC, the figure is 8.4 upbm affinity estimate (log intensity, higher = more binding, comparable within an allelic series); as for CGGTCCGC, 8.63 upbm affinity estimate (log intensity, higher = more binding, comparable within an allelic series); as for AGCTCGGA, 8.37 upbm affinity estimate (log intensity, higher = more binding, comparable within an allelic series).
Still for that read-out and setting: as for CGAGGACG, the figure is 8.54 upbm affinity estimate (log intensity, higher = more binding, comparable within an allelic series).
For CATTTTAA, the binding signal is 9.97 upbm affinity estimate (log intensity, higher = more binding, comparable within an allelic series).
On the same count and under the same terms, to AGAAGGCG belongs 8.35 upbm affinity estimate (log intensity, higher = more binding, comparable within an allelic series).
With CGCAGGTC, the binding signal is 8.46 upbm affinity estimate (log intensity, higher = more binding, comparable within an allelic series).
Still for that read-out and setting: to CAGAGGAG belongs 8.43 upbm affinity estimate (log intensity, higher = more binding, comparable within an allelic series); to CCATAATC, 9.89 upbm affinity estimate (log intensity, higher = more binding, comparable within an allelic series).
On the same count and under the same terms, as for GCTTTCGA, the figure is 8.45 upbm affinity estimate (log intensity, higher = more binding, comparable within an allelic series).
Turning to ACCTAATC, the binding signal is 9.7 upbm affinity estimate (log intensity, higher = more binding, comparable within an allelic series).
On the same count and under the same terms, as for CAATTGCG, the figure is 9.48 upbm affinity estimate (log intensity, higher = more binding, comparable within an allelic series); as for AAATTACG, 10.3 upbm affinity estimate (log intensity, higher = more binding, comparable within an allelic series).
Consider ACAGCGAG, for which the binding signal is 8.39 upbm affinity estimate (log intensity, higher = more binding, comparable within an allelic series).
Consider GGCGGTCA, for which the binding signal was 8.58 upbm affinity estimate (log intensity, higher = more binding, comparable within an allelic series).
Take AGGCTGGA: the binding signal was 8.5 upbm affinity estimate (log intensity, higher = more binding, comparable within an allelic series).
Take AGAGCAAG: the binding signal was 8.36 upbm affinity estimate (log intensity, higher = more binding, comparable within an allelic series).
On the same count and under the same terms, as for ATATTGTA, the figure is 9.55 upbm affinity estimate (log intensity, higher = more binding, comparable within an allelic series); as for TAATTCAA, 9.8 upbm affinity estimate (log intensity, higher = more binding, comparable within an allelic series).
Still for that read-out and setting: to CCGTAATA belongs 10.2 upbm affinity estimate (log intensity, higher = more binding, comparable within an allelic series); to CACGGAAG, 8.42 upbm affinity estimate (log intensity, higher = more binding, comparable within an allelic series).
On the same count and under the same terms, as for AGCGCCGA, the figure is 8.38 upbm affinity estimate (log intensity, higher = more binding, comparable within an allelic series).
As to TAGTTTAA, the binding signal is 9.76 upbm affinity estimate (log intensity, higher = more binding, comparable within an allelic series).
Still for that read-out and setting: as for GACAGCGA, the figure is 8.31 upbm affinity estimate (log intensity, higher = more binding, comparable within an allelic series).
For AAGGCTAC, the binding signal is 8.53 upbm affinity estimate (log intensity, higher = more binding, comparable within an allelic series).
On to CTGAAGGC, for which the binding signal is 8.34 upbm affinity estimate (log intensity, higher = more binding, comparable within an allelic series).
As for CAGTAATC, the binding signal is 9.67 upbm affinity estimate (log intensity, higher = more binding, comparable within an allelic series).
Still for that read-out and setting: to CCAGAGGA belongs 8.4 upbm affinity estimate (log intensity, higher = more binding, comparable within an allelic series); to AGAAGAAA, 8.53 upbm affinity estimate (log intensity, higher = more binding, comparable within an allelic series).
Still for that read-out and setting: as for AGTAGCCG, the figure is 8.51 upbm affinity estimate (log intensity, higher = more binding, comparable within an allelic series).
As for CATTTACA, the binding signal is 9.74 upbm affinity estimate (log intensity, higher = more binding, comparable within an allelic series).
For CCTGTGTC, the binding signal is 8.55 upbm affinity estimate (log intensity, higher = more binding, comparable within an allelic series).
Still for that read-out and setting: as for AGCAGAAG, the figure is 8.46 upbm affinity estimate (log intensity, higher = more binding, comparable within an allelic series); as for GAAGGGAC, 8.46 upbm affinity estimate (log intensity, higher = more binding, comparable within an allelic series).
With AGGCCCAG, the binding signal was 8.42 upbm affinity estimate (log intensity, higher = more binding, comparable within an allelic series).

The next assay deals with HOXA7 (Homo sapiens, UniProt P31268 116-202, W177C). Kind of assay: PBM; 200 nM protein, PBS. Conditions: dsDNA, one strand shown.
Chain of HOXA7 (Homo sapiens, UniProt P31268 116-202, W177C) (P31268 116-202 W177C): as the sequence (P31268 116-202) above, with W62C counted along it
Consider AATTGTAA, for which the binding signal is 8.68 upbm affinity estimate (log intensity, higher = more binding, comparable within an allelic series).
On the same count and under the same terms, as for CTATTATA, the figure is 8.92 upbm affinity estimate (log intensity, higher = more binding, comparable within an allelic series); as for AGGCTCTC, 8.32 upbm affinity estimate (log intensity, higher = more binding, comparable within an allelic series); as for CGACTAGC, 8.47 upbm affinity estimate (log intensity, higher = more binding, comparable within an allelic series).
For the sequence CCTTCGAC, the binding signal is 8.45 upbm affinity estimate (log intensity, higher = more binding, comparable within an allelic series).
On the same count and under the same terms, as for CGGTCCGC, the figure is 8.41 upbm affinity estimate (log intensity, higher = more binding, comparable within an allelic series).
Regarding AGCTCGGA, the binding signal was 8.35 upbm affinity estimate (log intensity, higher = more binding, comparable within an allelic series).
The same measure, in the same setting: to CGAGGACG belongs 8.4 upbm affinity estimate (log intensity, higher = more binding, comparable within an allelic series).
On to CATTTTAA, for which the binding signal was 8.79 upbm affinity estimate (log intensity, higher = more binding, comparable within an allelic series).
The same measure, in the same setting: as for AGAAGGCG, the figure is 8.41 upbm affinity estimate (log intensity, higher = more binding, comparable within an allelic series); as for CGCAGGTC, 8.44 upbm affinity estimate (log intensity, higher = more binding, comparable within an allelic series); as for CAGAGGAG, 8.46 upbm affinity estimate (log intensity, higher = more binding, comparable within an allelic series).
As to CCATAATC, the binding signal was 8.75 upbm affinity estimate (log intensity, higher = more binding, comparable within an allelic series).
On to GCTTTCGA, for which the binding signal was 8.45 upbm affinity estimate (log intensity, higher = more binding, comparable within an allelic series).
Same read-out and setting: to ACCTAATC belongs 8.88 upbm affinity estimate (log intensity, higher = more binding, comparable within an allelic series); to CAATTGCG, 8.54 upbm affinity estimate (log intensity, higher = more binding, comparable within an allelic series); to AAATTACG, 8.82 upbm affinity estimate (log intensity, higher = more binding, comparable within an allelic series).
Still for that read-out and setting: as for ACAGCGAG, the figure is 8.41 upbm affinity estimate (log intensity, higher = more binding, comparable within an allelic series); as for GGCGGTCA, 8.5 upbm affinity estimate (log intensity, higher = more binding, comparable within an allelic series); as for AGGCTGGA, 8.45 upbm affinity estimate (log intensity, higher = more binding, comparable within an allelic series).
Turning to AGAGCAAG, the binding signal is 8.46 upbm affinity estimate (log intensity, higher = more binding, comparable within an allelic series).
ATATTGTA: the binding signal is 8.9 upbm affinity estimate (log intensity, higher = more binding, comparable within an allelic series).
Consider TAATTCAA, for which the binding signal was 8.74 upbm affinity estimate (log intensity, higher = more binding, comparable within an allelic series).
The same measure, in the same setting: to CCGTAATA belongs 8.79 upbm affinity estimate (log intensity, higher = more binding, comparable within an allelic series).
The same measure, in the same setting: as for CACGGAAG, the figure is 8.45 upbm affinity estimate (log intensity, higher = more binding, comparable within an allelic series); as for AGCGCCGA, 8.29 upbm affinity estimate (log intensity, higher = more binding, comparable within an allelic series); as for TAGTTTAA, 8.8 upbm affinity estimate (log intensity, higher = more binding, comparable within an allelic series).
For GACAGCGA, the binding signal is 8.41 upbm affinity estimate (log intensity, higher = more binding, comparable within an allelic series).
In the case of AAGGCTAC, the binding signal is 8.49 upbm affinity estimate (log intensity, higher = more binding, comparable within an allelic series).
Same read-out and setting: to CTGAAGGC belongs 8.31 upbm affinity estimate (log intensity, higher = more binding, comparable within an allelic series); to CAGTAATC, 8.66 upbm affinity estimate (log intensity, higher = more binding, comparable within an allelic series).
Same read-out and setting: as for CCAGAGGA, the figure is 8.47 upbm affinity estimate (log intensity, higher = more binding, comparable within an allelic series).
Regarding AGAAGAAA, the binding signal was 8.55 upbm affinity estimate (log intensity, higher = more binding, comparable within an allelic series).
For the sequence AGTAGCCG, the binding signal was 8.43 upbm affinity estimate (log intensity, higher = more binding, comparable within an allelic series).
The same measure, in the same setting: as for CATTTACA, the figure is 8.8 upbm affinity estimate (log intensity, higher = more binding, comparable within an allelic series); as for CCTGTGTC, 8.53 upbm affinity estimate (log intensity, higher = more binding, comparable within an allelic series).
Still for that read-out and setting: to AGCAGAAG belongs 8.54 upbm affinity estimate (log intensity, higher = more binding, comparable within an allelic series); to GAAGGGAC, 8.39 upbm affinity estimate (log intensity, higher = more binding, comparable within an allelic series); to AGGCCCAG, 8.28 upbm affinity estimate (log intensity, higher = more binding, comparable within an allelic series).
